From PubChem BioAssay AID2530 (National Center for Advancing Translational Sciences (NCATS), 2010)
Records with an inconclusive call do not appear. Entries that show only a call come without a potency. Active and inactive are the calls of the source. The call rests on the fitted dose curve; in most records, active means well fitted inhibition curve with a large enough effect; inconclusive means small, poorly fitted or top-dose-only effect; inactive means flat fitted curve, though single readings scatter.

Target: Luciferin 4-monooxygenase (Photuris pensylvanica) (UniProt Q27757)
Test: Secondary Assay for Luciferase (Kinase-Glo TM) Inhibition Counterscreen
Experimental: NIH Chemical Genomics Center [NCGC] Malcolm Walkinshaw, Hugh Morgan, Linda Gilmore University of Edinburgh, UK MLPCN Grant: 1 R03 MH085697-01 NCGC Assay Overview: Luciferase (Kinase-Glo, Promega Corporation) was assayed for its ability to generate light using ATP and luciferin as substrates. The ATP concentration in the assay (10 uM) was within the linear range of enzyme activity for the assay conditions used. This assay was used as an counter screen for human pyruvate kinase M2 isoform.
NCGC Assay Protocol Summary: Four uL of substrate mix (final concentration, 50 mM imidazole pH 7.2, 50 mM KCl, 7 mM MgCl2, 10 uM ATP, 0.01% Tween 20, 0.05% BSA) was dispensed into white 1536 well plates. Twenty-three nL of compound was delivered by a pin tool and 2 uL of luciferase detection mix (Kinase-Glo, Promega)) was added. Following 8-minute incubation at ambient temperature, luminescence was measured by a ViewLux (Perkin Elmer) at 5 seconds exposure/plate. Data were normalized to the controls for basal activity (DMSO only) and 100% inhibition (40 uM SIB 1757) and curve fitting was performed using Hill equation.
Potency means the concentration at half of the fitted maximal effect.

SMILES	Potency
C[C@]12CC[C@@H]3c4ccc(O)c(O)c4CC[C@H]3[C@@H]1CC[C@@H]2O	inactive
Cc1ccc(C(=O)n2c(N)nc3ccccc32)cc1	11.6 µM (active)
